Screening results from PubChem.
Sampled rows, rich in hits. Any-hit rate of the full collection: about 5.7%.
HT1080-NT tox: kills 2HG-producing HT-1080-NT fibrosarcoma cells. HT-1080-NT fibrosarcoma viability, CellTiter-Glo ATP luminescence, 48 h. Potency, µM (series often up to 46.1 µM), inactives show at the highest dose activity, negative = less viability, usual class: cytotoxic. 1.6% of 360,000 active. AID 686970;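 note: NT is the 2HG producing partner of a matched IDH1 knockdown line; 0% = DMSO-treated cells and -100% = media-only wells without cells; nearly all actives have a fitted effect of over 55% in size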
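Read-out is CellTiter-Glo luminescence after 10 minutes at room temperature, following 48 hours' compound treatment of HT-1080-NT cells (750 cells/well, RPMI, 5% FBS, 37 degrees C).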
KB-3-1 cytotox: KB-3-1 parental cell cytotoxicity. 1.4% of 400,000 active. AID 1347075. Potency, µM (highest dose often 46.1 µM), actives largely listed as cytotoxic. KB-3-1 viability, CellTiter-Glo ATP luminescence, 72 h; note: nearly all actives have a fitted effect of over 60% in size
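Parental KB-3-1 viability, qHTS format: 72 h compound exposure, 37 °C; CellTiter-Glo; media-only wells and DMSO plates as controls; concentration-effect fits on corrected data.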
KB-V1 MDR tox: KB-V1 MDR subline cytotoxicity | AID 1347076 | KB-V1 MDR cells viability, CellTiter-Glo, 72 h | Potency, µM (titrated, usually from 46.1 µM), actives largely listed as cytotoxic | 3.4% of 400,000 active; note: nearly all actives have a fitted effect of over 60% in size
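Cytotoxicity toward P-gp-expressing KB-V1 cells was determined as loss of CellTiter-Glo luminescence after 72 h at 37 degrees C. Compounds were tested in quantitative HTS format across a concentration range, with curves fitted to normalized data.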
HT1080 IDH1KD tx: kills HT-1080 cells with IDH1 knockdown; HT-1080 IDH1 knockdown viability, ATP luminescence, 48 h; Potency, µM (highest dose often 46.1 µM), for the others: at the top dose activity, negative = toxicity, actives largely listed as cytotoxic; 2% of 360,000 active; AID 686971;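 note: 0% = DMSO wells and -100% = cell-free medium wells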
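After a 2 h attachment period, IDH1KD HT-1080 cells took pin-transferred compound for 48 h at 37 °C; ATP-based luminescence after 10 min room-temperature reagent incubation reported viability.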
The depositor's hits bear a star; [ ] = dose if it differs, or a comment. Calls come from the whole dose curve; as a rule, active = well fitted curve in the direction sought with a large enough effect; inconclusive = small, poorly fitted or top-dose-only effect, or another doubt; inactive = no such curve, though single readings can be large; an effect the other way counts as inactive or inconclusive. Unless noted, % is set by controls: 0 for no effect and ±100 for the full control effect; potency is the fitted concentration of half-maximal effect.

Results for CCC(CC)C(=O)Nc1ccc(OCc2cc(=O)n3c4c(sc3n2)CCCC4)cc1 ?
KB-3-1 cytotox: inactive; KB-V1 MDR tox: inactive

How did O=C(COc1ccccc1[N+](=O)[O-])Nc1ccc(N2CCN(C(=O)c3cccs3)CC2)cc1 do in these assays?
HT1080-NT tox: -19%; KB-3-1 cytotox: inactive; KB-V1 MDR tox: 9.2µM*; HT1080 IDH1KD tx: inconclusive

What do the screens show for `O=C(CCS(=O)(=O)c1ccccc1)Nc1nc(-c2ccccn2)cs1`?
HT1080-NT tox: -10%; KB-3-1 cytotox: inconclusive; KB-V1 MDR tox: inactive; HT1080 IDH1KD tx: -7%

Results for CCCOc1ccc([C@@H]2C3CN(C(=O)OCC)CC=C3C(C#N)=C(N)C2(C#N)C#N)cc1OC (stereo partly drawn) ?
HT1080-NT tox: 1%[9.24 µM]; KB-3-1 cytotox: inactive; KB-V1 MDR tox: inactive; HT1080 IDH1KD tx: inconclusive

Results for COc1cccc(-c2cnc3c(NC=O)cc(-c4cc(C)c(O)c(C)c4)cn23)c1 ?
HT1080-NT tox: inconclusive; KB-3-1 cytotox: 6.5µM*; KB-V1 MDR tox: inconclusive; HT1080 IDH1KD tx: inconclusive

What do the screens show for `Cc1nc(SCC(=O)N2CCN(c3ccccc3)CC2)c2oc3ccccc3c2n1`?
HT1080-NT tox: -20%; KB-3-1 cytotox: inactive; KB-V1 MDR tox: 21µM*; HT1080 IDH1KD tx: 3%[9.24 µM]

How did CCCCCOC(=O)Nc1nnc(CCCCC)s1 do in these assays?
HT1080-NT tox: inconclusive; KB-3-1 cytotox: inactive; KB-V1 MDR tox: inactive; HT1080 IDH1KD tx: 1%

What do the screens show for `Cc1cc(C)c(NS(=O)(=O)c2ccc(-c3cnc(C4CC4)o3)cc2)c(C)c1`?
KB-3-1 cytotox: 0.46µM*; KB-V1 MDR tox: 2.1µM*

What do the screens show for `COc1ccc(/C=C2\Sc3ccc(C(=O)NCc4cccnc4)cc3N(C)C2=O)cc1OC`?
HT1080-NT tox: 23µM*; KB-3-1 cytotox: inactive; KB-V1 MDR tox: inactive; HT1080 IDH1KD tx: 23µM*

Results for COC(=O)c1ccc(NC(=O)CSC2=Nc3ccccc3C3CC=NN23)cc1 (stereo not drawn) ?
HT1080-NT tox: -7%; KB-3-1 cytotox: inactive; KB-V1 MDR tox: 16µM*; HT1080 IDH1KD tx: -3%

Results for FC(F)(F)C(F)(F)C(F)(F)c1nc2ccccc2[nH]1 ?
KB-3-1 cytotox: inactive; KB-V1 MDR tox: inactive

How did CC(=O)c1ccc(Nc2nc(C(N)Cc3ccc(C(F)(F)F)cc3)cs2)cc1 (stereo not drawn) do in these assays?
HT1080-NT tox: inconclusive; KB-3-1 cytotox: inconclusive; KB-V1 MDR tox: 12µM*; HT1080 IDH1KD tx: inconclusive

How did CN(CC(=O)Nc1cccc(F)c1)C(=O)/C=C/c1ccc(S(=O)(=O)N2CCCCCC2)cc1 do in these assays?
HT1080-NT tox: -12%; KB-3-1 cytotox: inactive; KB-V1 MDR tox: 18µM*; HT1080 IDH1KD tx: inconclusive

What do the screens show for `CCN(CC)S(=O)(=O)c1cccc(C(=O)N/N=C(\C)c2ccc(O)cc2O)c1`?
HT1080-NT tox: inconclusive; KB-3-1 cytotox: inactive; KB-V1 MDR tox: inconclusive; HT1080 IDH1KD tx: 1.5µM*

How did Cc1ccc(Nc2nc(N)nc(CCl)n2)cc1 do in these assays?
HT1080-NT tox: 2.3µM*; KB-3-1 cytotox: inconclusive; KB-V1 MDR tox: inconclusive; HT1080 IDH1KD tx: 8.2µM*

How did COC(=O)c1cc(C(=O)N2CCN(c3cccc(C)c3C)CC2)cc([N+](=O)[O-])c1 do in these assays?
HT1080-NT tox: 1.8µM*; KB-3-1 cytotox: 5.8µM*; KB-V1 MDR tox: inactive; HT1080 IDH1KD tx: 2.3µM*

What do the screens show for `COc1ccc(NC(=O)C2CCCN(S(=O)(=O)c3cccnc3)C2)cc1OC` (stereo not drawn)?
HT1080-NT tox: 3%; KB-3-1 cytotox: inactive; KB-V1 MDR tox: inactive; HT1080 IDH1KD tx: 8%

What do the screens show for `CO/N=C\CC(=O)Nc1ccc(Oc2ccccc2)cc1`?
HT1080-NT tox: inconclusive; KB-3-1 cytotox: 8.2µM*; KB-V1 MDR tox: inconclusive; HT1080 IDH1KD tx: inconclusive

Results for CC1(C)OC(=O)C2(Cc3ccc(Cl)cc3N3CCCC32)C(=O)O1 (stereo not drawn) ?
KB-3-1 cytotox: inactive; KB-V1 MDR tox: inactive

Results for CS(=O)(=O)N(CC(=O)NC1CCCC1)Cc1ccc(Cl)cc1 ?
HT1080-NT tox: 8%; KB-3-1 cytotox: inactive; KB-V1 MDR tox: 15µM*; HT1080 IDH1KD tx: -1%

What do the screens show for `COc1ccc(C(=O)Nc2nc3n(n2)C(c2ccc(Cl)cc2)C=C(c2ccccc2)N3)cc1OC` (stereo not drawn)?
KB-3-1 cytotox: inactive; KB-V1 MDR tox: inactive

Results for CCN(CC)C(=O)CSc1nc2ccccc2c(=O)n1CC ?
HT1080-NT tox: -3%; KB-3-1 cytotox: inactive; KB-V1 MDR tox: inactive; HT1080 IDH1KD tx: 5%

What do the screens show for `O=C(NCc1ccccc1F)c1cccc(S(=O)(=O)N2CCCCC2)c1`?
HT1080-NT tox: 3%; KB-3-1 cytotox: inactive; KB-V1 MDR tox: 4.1µM*; HT1080 IDH1KD tx: -5%

Results for CCN=C1S/C(=C\c2cn(C(C)=O)nc2-c2ccccc2)C(=O)N1CC ?
HT1080-NT tox: 21%; KB-3-1 cytotox: inactive; KB-V1 MDR tox: 18µM*; HT1080 IDH1KD tx: -3%

How did CC(O)(c1cccc(F)c1)c1nc(-c2cnc3ccccc3c2)cs1 (stereo not drawn) do in these assays?
HT1080-NT tox: 15µM*; KB-3-1 cytotox: inactive; KB-V1 MDR tox: inconclusive; HT1080 IDH1KD tx: inconclusive

What do the screens show for `Cc1cc(C)c(C#N)c(SCC(=O)Nc2cc(C)on2)n1`?
HT1080-NT tox: 1%; KB-3-1 cytotox: inactive; KB-V1 MDR tox: 8.2µM*; HT1080 IDH1KD tx: -3%

How did CCOC(=O)c1[nH]c(C)c(C(=O)Nc2cccc(Cl)c2C)c1C do in these assays?
HT1080-NT tox: 11µM*; KB-3-1 cytotox: 5.8µM*; KB-V1 MDR tox: 6.5µM*; HT1080 IDH1KD tx: 7.9µM*

What do the screens show for `Cc1ccc2c(c1)c(C1=c3ccccc3=NC1=O)c(O)n2C`?
HT1080-NT tox: 0%; KB-3-1 cytotox: inactive; KB-V1 MDR tox: inactive; HT1080 IDH1KD tx: -4%

What do the screens show for `Cc1ccccc1-n1cnc2cc(NCc3cccs3)ccc21`?
HT1080-NT tox: -28%; KB-3-1 cytotox: inconclusive; KB-V1 MDR tox: inactive; HT1080 IDH1KD tx: inconclusive

How did CCn1c(-c2cc3ccccc3cc2O)n[nH]c1=S do in these assays?
HT1080-NT tox: -3%; KB-3-1 cytotox: inconclusive; KB-V1 MDR tox: 21µM*; HT1080 IDH1KD tx: -21%

Results for CCc1nnc(NC(=O)c2nc(SCc3ccccc3F)ncc2Cl)s1 ?
KB-3-1 cytotox: inactive; KB-V1 MDR tox: inactive

What do the screens show for `CC(=O)c1ccc(-n2nnnc2SCC(=O)N2CCc3ccccc3C2)cc1`?
HT1080-NT tox: 8%; KB-3-1 cytotox: inactive; KB-V1 MDR tox: 12µM*; HT1080 IDH1KD tx: 12%
